Among the data in PubChem BioAssay (NCATS) are outcome and Potency values, retold here.

Assay [1] addresses Glutathione peroxidase 1 (Homo sapiens) (UniProt P07203). Nature of the assay: Primary qHTS Assay for Inhibitors of Recombinant Selenoprotein Glutathione Peroxidase 1 (GPX1) (AID 1845191). Further: nearly all actives have a fitted effect of over 65% in size. Conditions: outcome: dose series up to 48.8 µM. In a few lines: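 GPX1 10 nM, GR 100 nM, GSH 1 mM, NADPH 0.5 mM, CHP 0.5 mM (final). 30-min cpd preincubation, RT. Ex340/Em450 read t=0, t=15 min.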

Assay [2] concerns the target Phospholipid hydroperoxide glutathione peroxidase GPX4 (Homo sapiens) (UniProt P36969). Briefly: Primary qHTS Assay for Inhibitors of Recombinant Selenoprotein Glutathione Peroxidase 4 (GPX4) (AID 1845192). Further: nearly all actives have a fitted effect of over 65% in size. Further: potency means the concentration at half of the fitted maximal effect. In a few lines:
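qHTS, GR-coupled: GPX4 200 nM + cpd 30 min RT → GSH 1 mM, NADPH 0.5 mM, GR 100 nM → CHP 0.5 mM start; fluor 340/450 at t0 and t15 min; no-enzyme wells as control.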

Assay [3] deals with Luciferin 4-monooxygenase (Photinus pyralis) (UniProt P08659). Briefly: Primary firefly luciferase (FLuc) qHTS assay for identification of artifact compounds. (AID 1845220). Further: nearly all actives have a fitted effect of over 60% in size. Conditions: outcome: dose series up to 54.1 µM. The method in brief:
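Reaction readout was CCD-imaged luminescence, taken 5 min after adding 10 nM purified firefly enzyme to compound-treated wells holding 10 uM luciferin and ATP in pH 7.6 buffer.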

The nature of assay [4]: Primary fluorescence-based thiol-reactive (MSTI) qHTS assay for identification of artifact compounds. (AID 1845221).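 Further: series mostly up to about 54 µM; thiol-reactive compounds lower the probe fluorescence signal; nearly all actives have a fitted effect of over 65% in size.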 The method in brief:
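Reactivity toward the thiol probe MSTI (4 uM) is scored by fluorescence at Ex/Em 525/598 nm after 1 h at room temperature. Acetyl-MSTI and MSTI define the activity scale.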

Assay [5] deals with Metallo-beta-lactamase type 2 (Klebsiella pneumoniae) (UniProt C7C422). Nature of the assay: qHTS to identify inhibitors of the New Delhi Metallo-beta-lactamase (NDM): assay validation screen against the NCATS LOPAC Collection (AID 1794843).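 Further: nitrocefin turnover by NDM-1 measured as 485 nm absorbance at plateau; series mostly up to about 38 µM.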 In a few lines:
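NDM-1 at 2 nM final in 50 mM HEPES pH 7.0, 1 uM ZnSO4, 0.01% Tween20, preincubated with LOPAC compounds pinned in DMSO; 50 uM nitrocefin (stock) added. Hydrolysis read as absorbance at 485 nm in the plateau phase.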

Assay [6] can be described thus: Viability counterscreen for antagonist of constitutive androstane receptor (CAR) against the NCATS DSHEA and TCM libraries (AID 1794837).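 Further: compound exposure lasted 24 h before viability reading.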 The method in brief:
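HepG2-CYP2B6-hCAR cells, 2,500/well, were exposed 24 hr at 37C to substances together with 48 uM CITCO (final). Viability was read as CellTiter-Fluor fluorescence (Ex/Em 405/540 nm) after 1 hr.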

Assay [7] in a line: Viability counterscreen for agonist of constitutive androstane receptor (CAR) against the NCATS DSHEA and TCM libraries (AID 1794838).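 Further: HepG2 cells with CYP2B6 reporter and hCAR plus 0.75 µM PK11195 antagonist.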 In a few lines:
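HepG2-CYP2B6-hCAR cells (2,500/well) treated 24 h at 37C with compounds plus 0.75 uM PK11195; viability read by CellTiter-Fluor fluorescence, Ex/Em 405/540 nm.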

For assay [8], the target named is Nuclear receptor subfamily 1 group I member 3 (Homo sapiens) (UniProt Q14994). Nature of the assay: Primary qHTS for agonist of constitutive androstane receptor (CAR) against the NCATS DSHEA and TCM libraries (AID 1794839).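 Further: HepG2 cells expressing human CAR with a CYP2B6 reporter plus PK11195 antagonist.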 The method in brief:
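HepG2-CYP2B6-hCAR cells, 2,500/well, attached 5 h, then dosed with 0.75 µM PK11195 (final) for 24 h at 37 °C. Luciferase luminescence read (ONE-Glo); CellTiter-Fluor viability (Ex/Em 405/540 nm) in same wells; CITCO positive control.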

Assay [9] is described as follows: HepG2 viability counterscreen (readout 2: ATP content) against the NCATS DSHEA and TCM libraries (AID 1794840). In a few lines: (§1)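 HepG2 cells, 1,000/well, attached ~4 h, then exposed ~24 h at 37C to substances. Protease activity read by fluorescence of 25 uM GF-AFC (Ex/Em 380/510 nm) after 30 min; ATP then by CellTiter-Glo luminescence.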
Assay [10] in a line: HepG2 viability counterscreen (readout 1: protease activity) against the NCATS DSHEA and TCM libraries (AID 1794841).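 Further: cells exposed to compounds for about 24 h before the protease read.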 In a few lines:
as §1

Results filed as inconclusive are left out. Where a call stands in place of a potency, no number is given. Calls of active or inactive are those of the source. The call rests on the fitted dose curve; in most records, active means well fitted curve in the direction sought with a large enough effect; inconclusive means small, poorly fitted or top-dose-only effect, or another doubt; inactive means no such curve, though single readings can be large; an effect the other way counts as inactive or inconclusive.

Phospholipid hydroperoxide glutathione peroxidase GPX4 (Homo sapiens), sequence (P36969 whole entry, looked up): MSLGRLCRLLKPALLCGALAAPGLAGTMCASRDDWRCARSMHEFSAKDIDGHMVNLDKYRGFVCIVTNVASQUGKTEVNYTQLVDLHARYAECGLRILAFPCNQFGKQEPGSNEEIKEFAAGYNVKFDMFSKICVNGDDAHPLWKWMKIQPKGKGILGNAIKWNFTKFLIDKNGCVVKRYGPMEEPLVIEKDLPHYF
Metallo-beta-lactamase type 2 (Klebsiella pneumoniae), sequence (C7C422 whole entry, looked up): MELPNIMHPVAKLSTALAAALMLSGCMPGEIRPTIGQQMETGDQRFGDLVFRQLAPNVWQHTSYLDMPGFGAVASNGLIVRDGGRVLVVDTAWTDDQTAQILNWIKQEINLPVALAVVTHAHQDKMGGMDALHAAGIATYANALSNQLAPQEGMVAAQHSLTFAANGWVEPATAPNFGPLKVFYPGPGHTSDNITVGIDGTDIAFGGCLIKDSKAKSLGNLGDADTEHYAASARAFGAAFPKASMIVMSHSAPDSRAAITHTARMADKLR
Glutathione peroxidase 1 (Homo sapiens), sequence (P07203 whole entry, looked up): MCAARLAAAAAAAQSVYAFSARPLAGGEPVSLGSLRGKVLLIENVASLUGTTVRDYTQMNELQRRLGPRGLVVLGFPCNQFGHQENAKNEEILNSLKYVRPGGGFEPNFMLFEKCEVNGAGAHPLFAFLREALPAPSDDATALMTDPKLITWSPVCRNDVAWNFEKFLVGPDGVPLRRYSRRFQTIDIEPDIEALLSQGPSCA
Nuclear receptor subfamily 1 group I member 3 (Homo sapiens), sequence (Q14994 whole entry, looked up): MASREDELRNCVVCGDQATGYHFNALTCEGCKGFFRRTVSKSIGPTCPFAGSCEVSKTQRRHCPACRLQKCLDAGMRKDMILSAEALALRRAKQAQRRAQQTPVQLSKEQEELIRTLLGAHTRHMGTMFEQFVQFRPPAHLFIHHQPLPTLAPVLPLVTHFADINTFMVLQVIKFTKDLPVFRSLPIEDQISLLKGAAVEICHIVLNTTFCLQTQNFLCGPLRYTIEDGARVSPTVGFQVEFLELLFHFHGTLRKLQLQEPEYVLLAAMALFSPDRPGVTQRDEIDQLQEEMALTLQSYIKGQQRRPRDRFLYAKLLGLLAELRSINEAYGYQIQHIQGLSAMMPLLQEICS

`CCOC(=O)c1cncn1C(C)c1ccccc1` (stereo not drawn): the result in assay [1], in assay [3] and in assay [4] was inactive. Further, the Potency entry in assay [2] was “inactive”.

Turning to `CN(C)C(=S)SSC(=S)N(C)C`, the outcome in assay [1] was inactive. In addition, the Potency entry in [2] was “inactive”.

Consider `CC1COC2(c3ccccc3Cl)c3cc(Cl)ccc3NC(=O)CN12` (stereo not drawn), for which the outcome in assay [1] was inactive. For the same molecule, the Potency entry in assay [2] is “inactive”.

Take `CCC1(c2cccc(O)c2)CCCCN(C)C1` (stereo not drawn): in assay [1], the result was inactive. In assay [2], the Potency result was “inactive”.

On to `Nc1ccccc1C(=O)OCC(O)CO` (stereo not drawn), for which, in assay [1], the result was inactive. Further, in assay [2], the Potency result was “inactive”.

As for `CCOC(=O)NC(C)(C)Cc1ccc(Cl)cc1`, the result in assay [1], in assay [3] and in assay [4] was inactive. For the same molecule, in assay [2], the Potency entry was “inactive”.

As to `CC[C@]1(O)CC[C@H]2[C@@H]3CCC4=CCCC[C@@H]4[C@H]3CC[C@@]21C`, the outcome in assay [1] was inactive.

As for `Clc1ccc(C(OCCN2CCCCC2)c2ccccc2)cc1` (stereo not drawn), in assay [2], the Potency result was “inactive”.

Turning to `O=c1n(Cl)c(=O)n(Cl)c(=O)n1Cl`, the Potency result in [2] is “inactive”.

Turning to `COC(=O)C1=CCCN(C)C1`, the outcome in assay [5] was inactive. Further, the Potency result in [2] is “inactive”.

For the molecule `Cc1c(Cl)c(=O)oc2cc(OP(=O)(OCCCl)OCCCl)ccc12`, the Potency result in assay [2] is “inactive”.

With `NC(=O)CN1CCCC1=O`, the molecule was classed as inactive in assay [5]. Besides, the Potency entry in [2] was “inactive”.

In the case of `CCCC[N+]1(C)[C@@H]2CC(OC(=O)[C@H](CO)c3ccccc3)C[C@H]1[C@@H]1O[C@@H]12` (stereo partly drawn), the outcome in assay [1], in assay [3] and in assay [4] was inactive. Further, the Potency result in [2] is “inactive”.

On to `CC(C)C(Br)C(=O)NC(N)=O` (stereo not drawn), for which, in assay [1], the outcome was inactive. In addition, the Potency result in assay [2] is “inactive”.

With `C[C@@H]1O[C@@H](O[C@@H]2C=C3CC[C@@H]4[C@H](CC[C@]5(C)[C@@H](c6ccc(=O)oc6)CC[C@]45O)[C@@]3(C)CC2)[C@H](O)[C@H](O)[C@H]1O`, the result in assay [1] was inactive. Also, the Potency result in assay [2] was “inactive”.

In the case of `CC#C[C@]1(O)CC[C@H]2[C@@H]3C[C@H](C)C4=CC(=O)CC[C@]4(C)[C@H]3CC[C@@]21C`, the result in assay [1] was inactive. In assay [2], the Potency entry is “inactive”.

Turning to `CCCCCCCCC(=O)NCc1ccc(O)c(OC)c1`, the result in assay [1] was inactive. The Potency result in assay [2] was “inactive”.

With `O=C(O)c1nn(Cc2ccc(Cl)cc2Cl)c2ccccc12`, in [5], the result was inactive. In [2], the Potency result is “inactive”.

For the molecule `CC(C)(O)C(Cl)(Cl)Cl`, the result in [1] was inactive. Also, the Potency entry in assay [2] was “inactive”.

For `C[N+]1(C)[C@@H]2CC[C@H]1CC(OC(=O)C(CO)c1ccccc1)C2` (stereo partly drawn), the outcome in assay [1] was inactive. Further, in assay [2], the Potency entry was “inactive”.

`O=C(NC(=O)c1c(F)cccc1F)Nc1cc(Cl)c(OC(F)(F)C(F)C(F)(F)F)cc1Cl` (stereo not drawn): the result in [1] was inactive. Besides, the Potency result in [2] is “inactive”.

Consider `COc1ccc(C(=O)N2CCCC2=O)cc1`, for which the outcome in assay [5] was inactive. Also, in [2], the Potency result is “inactive”.

Turning to `COP(=O)(OC)OC=C(Cl)Cl`, in assay [1], the outcome was inactive. Further, in assay [2], the Potency entry is “inactive”.

Regarding `CCCCC1C(=O)NC(=O)N(C2CCCCC2)C1=O` (stereo not drawn), the result in assay [1], in assay [3] and in assay [4] was inactive. The Potency entry in assay [2] was “inactive”.

On to `C#C[C@]1(O)C=C[C@H]2[C@@H]3CCC4=CC(=O)CC[C@@H]4[C@H]3CC[C@@]21CC`, for which, in assay [1], the result was inactive. The Potency result in [2] is “inactive”.

Consider `Cc1nnc2n1-c1sc(CCc3ccc(CC(C)C)cc3)cc1C(c1ccccc1Cl)=NC2C` (stereo not drawn), for which the result in [1], in assay [3] and in [4] was inactive. Also, the Potency in assay [2] is 25.5 µM (active).

Turning to `O=C1CN2CCOC2(c2ccccc2Cl)c2cc(Cl)ccc2N1` (stereo not drawn), the result in [1] was inactive. For the same molecule, in assay [2], the Potency entry is “inactive”.

For `C[C@]12CC[C@H](O)CC1=CC[C@@H]1[C@@H]2CC[C@]2(C)C(=O)CC[C@@H]12`, the outcome in assay [6], in assay [7], in [8], in [9], in assay [10] and in assay [1] was inactive. Further, the call in [3] and in assay [4] was inactive. The Potency result in assay [2] was “inactive”.

Consider `Cc1nnc2n1-c1sc(CCC(=O)N3CCOCC3)cc1C(c1ccccc1Cl)=NC2`, for which the outcome in assay [1] was inactive. Further, the Potency result in assay [2] is “inactive”.

Take `C[C@@H]1C[C@@H]([C@H](O)CC2CC(=O)NC(=O)C2)C(=O)[C@@H](C)C1`: the outcome in [1] was inactive. Moreover, in assay [2], the Potency result is “inactive”.

As to `CC(CC(C(N)=O)(c1ccccc1)c1ccccc1)N(C)C` (stereo not drawn), the result in assay [1] was inactive. The Potency result in assay [2] is “inactive”.

As to `C=CC[C@]1(O)CC[C@H]2[C@@H]3CCC4=CC(=O)CCC4=C3C=C[C@@]21C`, the outcome in [1] was inactive.

Consider `COc1ccc2c(C(=O)c3ccc(Cl)cc3)c(C)n(CC(=O)O)c2c1`, for which the outcome in assay [1], in assay [3] and in [4] was inactive. Besides, the Potency result in [2] is “inactive”.

As to `O=C(O)CCCCCCNC1c2ccccc2CCc2ccccc21`, the outcome in [1], in [3] and in assay [4] was inactive. In addition, the Potency result in [2] was “inactive”.

`C[C@]12Cc3nonc3C[C@@H]1CC[C@@H]1[C@@H]2CC[C@@]2(C)[C@H]1CC[C@]2(C)O`: the result in assay [1] was inactive. Moreover, in assay [2], the Potency result is “inactive”.

As for `CC(Cc1ccccc1)NCc1ccccc1Cl` (stereo not drawn), in [1], the result was inactive. Further, in [2], the Potency result was “inactive”.
